The results in this text go back to PubChem BioAssay (NCI).

Each structure is given as a SMILES string. About 79,000 compounds went through this panel and 15% of them were active in at least one assay; those are over-represented in the sample as a whole. Values without a mark were called inactive. Activity calls are given as the source filed them. No stated cut-off is given here; in the data, active means growth inhibition above about 70%; inactive means the rest.

A short description of experiment [1]: NCI Yeast Anticancer Drug Screen. Data for the rad50 strain (AID 155).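 Further: 0% = growth of vehicle-only cultures of the same strain.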 Conditions: S. cerevisiae rad50 strain growth inhibition; at 50.0 µM; active compounds read high. An outline of the steps: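 Relative growth inhibition (compound vs vehicle) was measured in yeast with a defined repair-gene alteration.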
A short description of experiment [2]: NCI Yeast Anticancer Drug Screen. Data for the mec2-1 strain (AID 157). The note with it: S. cerevisiae mec2-1 strain, at 50.0 µM, active compounds read high. Put shortly: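 Mutant yeast (mec2-1) grown with compound; growth inhibition relative to vehicle control reported.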
Experiment [3] in a line: NCI Yeast Anticancer Drug Screen. Data for the sgs1 mgt1 strain (AID 161).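 Further: 0% = growth of cultures given vehicle only.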 Conditions: S. cerevisiae sgs1 mgt1 strain, at 50.0 µM, active compounds read high. Put shortly: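 Compounds are added to genetically altered yeast, and growth is compared with cultures given vehicle alone to give percent inhibition.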
Experiment [4] is described as follows: NCI Yeast Anticancer Drug Screen. Data for the cln2 rad14 strain (AID 165).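 Further: 0% = growth equal to vehicle treated cultures.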 Conditions: S. cerevisiae cln2 rad14 strain, at 50.0 µM, active compounds read high. Put shortly: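 Readout is yeast growth inhibition versus vehicle-treated controls, using a strain with cln2 and rad14 alterations exposed to compound.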
A short description of experiment [5]: NCI Yeast Anticancer Drug Screen. Data for the bub3 strain (AID 167). Conditions: S. cerevisiae bub3 mutant strain, at 50.0 µM, active compounds read high. An outline of the steps: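 Screening used yeast with an engineered genetic alteration affecting cell cycle control. Compound-exposed cultures were compared with vehicle cultures, and reduced growth was taken as inhibition.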

Experiment [6] is described as follows: NCI Yeast Anticancer Drug Screen. Data for the mlh1 rad18 strain (AID 175). The note with it: S. cerevisiae mlh1 rad18 strain growth inhibition; at 50.0 µM; active compounds read high. Put shortly: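 Genetically defined yeast (DNA repair-deficient) exposed to compounds; growth inhibition determined relative to vehicle.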

On to `Cc1c2c(n3c(nc4ccccc43)c1C#N)N(c1ccc(Cl)cc1)CC2`, for which the growth inhibition in experiment [1] is 1.1%; in experiment [2] it was -1.3%; in experiment [3], -10.8%; in experiment [4], 7.35%; in experiment [5], -6.4%; in experiment [6], -15.3%.
With `CCCCN(CC)CCNc1cc(C)nc(/N=C(\N)Nc2ccc(Cl)c(Cl)c2)n1`, the growth inhibition in experiment [1] was 95.8% (active); in experiment [2], 85% (active); in experiment [3] it was 96.3% (active); in experiment [4] it was 29.1%; in experiment [5], 76.5% (active); in experiment [6] it was 92.5% (active).
On to `CC(=Nc1ccc(C)cc1N)c1c(O)cc(C)oc1=O`, for which the growth inhibition was -8.75% in experiment [1]; -7.5% in experiment [2]; -11.4% in experiment [3]; -32.6% in experiment [4]; 1.3% in experiment [5]; -5.85% in experiment [6].
Take `O=[N+]([O-])c1ccc(N/N=C\C2CC=C3c4ccccc4CCC3C2/C=N\Nc2ccc([N+](=O)[O-])cc2[N+](=O)[O-])c([N+](=O)[O-])c1` (stereo unspecified): the growth inhibition in experiment [1] was 0.75%; in experiment [2] it was 3.1%; in experiment [3], -15.1%; in experiment [4], -9.7%; in experiment [5], -3.3%; in experiment [6] it was -5.85%.
Take `CCOC(=O)c1n[nH]c(C)c1C/C(=N/O)c1ccccc1`: the growth inhibition is -14.3% in experiment [1]; -24.4% in experiment [2]; -8.25% in experiment [3]; -14.9% in experiment [4]; -14.9% in experiment [5]; -35.9% in experiment [6].
`CCOC(=O)CCC(NC(=O)c1ccc(NCc2ccc3nc(-c4ccccc4)c(Cl)nc3c2)cc1)C(=O)OCC` (stereo unspecified): the growth inhibition is 29.7% in experiment [1]; -3.85% in experiment [2]; -5.3% in experiment [3]; -5.6% in experiment [4]; 1.7% in experiment [5]; 4.3% in experiment [6].
Take `Cc1cc(C)c(NC(=O)Nc2ccccc2F)cc1C`: the growth inhibition in experiment [1] is 18.7%; in experiment [2], 19.6%; in experiment [3], 14.3%; in experiment [4], 24.7%; in experiment [5], 33.1%; in experiment [6], 8.85%.
Regarding `O=C(COc1ccccc1)Nc1cccc2ccccc12`, the growth inhibition in experiment [1] was 4.5%; in experiment [2], 24.5%; in experiment [3], 6.6%; in experiment [4], -3.7%; in experiment [5] it was 10.4%; in experiment [6] it was 29.2%.
Turning to `O=S(=O)(N/C(=C(\NS(=O)(=O)c1ccccc1)c1ccccc1)c1ccccc1)c1ccccc1`, the growth inhibition in experiment [1] was 63.7%; in experiment [2] it was 6.15%; in experiment [3], 39%; in experiment [4], 18.3%; in experiment [5] it was 60.9%; in experiment [6], 61.2%.
Take `COC(CCl)OC`: the growth inhibition is 3.75% in experiment [1]; -18.6% in experiment [2]; 15.8% in experiment [3]; 10.3% in experiment [4]; -9.7% in experiment [5]; 2.6% in experiment [6].
With `Nc1ccc(Cl)cc1C(=O)Oc1ccccn1`, the growth inhibition in experiment [1] was 6.9%; in experiment [2], -0.65%; in experiment [3], -6.25%; in experiment [4], -0.4%; in experiment [5] it was -5.5%; in experiment [6], -0.7%.
Turning to `CC(C)(C)OC(=O)NCCCCC(NC(=O)OC(C)(C)C)C(=O)O` (stereo unspecified), the growth inhibition in experiment [1] was 3.65%; in experiment [2], 8.55%; in experiment [3] it was 9.7%; in experiment [4], 2.8%; in experiment [5], 5.95%; in experiment [6] it was -8.65%.
As for `NC(CCCCO)C(=O)O` (stereo unspecified), the growth inhibition in experiment [1] is -6.8%; in experiment [2] it was -35.8%; in experiment [3], 4.1%; in experiment [4], 23.1%; in experiment [5], -29.1%; in experiment [6], -15%.
For the compound `COc1ccc(CC(=O)OCCCl)cc1OC`, the growth inhibition in experiment [1] was -17%; in experiment [2], -22.4%; in experiment [3] it was 3%; in experiment [4], -26.4%; in experiment [5] it was 44.1%; in experiment [6] it was -20.7%.
On to `CC1(C)OS2(OC(C)(C)c3ccccc32)c2ccccc21`, for which the growth inhibition in experiment [1] is -10.2%; in experiment [2] it was 6.85%; in experiment [3], 6.5%; in experiment [4], 8.75%; in experiment [5], 6.3%; in experiment [6], 7.65%.
On to `CN(C)B(B(N(C)C)N(C)C)N(C)C`, for which the growth inhibition is 13.7% in experiment [1]; 17.4% in experiment [2]; 35.6% in experiment [3]; 22.4% in experiment [4]; 13.8% in experiment [5]; 34.8% in experiment [6].
As to `Cc1cc(=O)c2cccc(-c3ccccc3)c2[nH]1`, the growth inhibition is 19.5% in experiment [1]; 1.25% in experiment [2]; 1.15% in experiment [3]; -30.9% in experiment [4]; -12.9% in experiment [5]; 22.2% in experiment [6].
In the case of `Cc1ccc(S(=O)(=O)Nc2ccc(C(=O)Cl)cc2)cc1`, the growth inhibition is 4.8% in experiment [1]; 25.4% in experiment [2]; 23.5% in experiment [3]; 6.9% in experiment [4]; 27.4% in experiment [5]; 11.8% in experiment [6].
In the case of `CSc1nc2cc(S(=O)(=O)N3CCCCC3)ccc2s1`, the growth inhibition was -34.5% in experiment [1]; -21.8% in experiment [2]; -25.5% in experiment [3]; -52.6% in experiment [4]; -89.3% in experiment [5]; -7% in experiment [6].
For the compound `Nc1ccc(S(=O)(=O)NC(=O)c2ccccc2)cc1`, the growth inhibition in experiment [1] is 12.8%; in experiment [2], -7%; in experiment [3] it was 10.1%; in experiment [4], -26.9%; in experiment [5], -3%; in experiment [6], 0.2%.
For the compound `C=C1C2CCC3(CCC4C5(C)CCCC4(C=NC5)C3C2)C1O` (stereo unspecified), the growth inhibition is 8.5% in experiment [1]; -10.7% in experiment [2]; 3.6% in experiment [3]; 6.75% in experiment [4]; -7.3% in experiment [5]; 1.6% in experiment [6].
